PubChem BioAssay (NCI)
This is part of a sample that, as a whole, favours compounds with a hit. Of some 83,000 tested, about 20% had one in any assay.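 Note: values are percent growth. 100 is the growth of untreated cells, values between 100 and 0 indicate rising inhibition; between -100 and 0 indicates cell death.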 Activity calls are given as the source filed them. How the source made its calls: active means growth percent below 10; inactive means the rest.

Tests used:
Assay in all cases: NCI-60 one-dose screen, 48 h (100 = growth as untreated, 0 = no growth, -100 = all killed)
Conditions in all cases: 10 µM unless noted
T-47D breast = test system: T-47D breast
BT-549 breast = test system: BT-549 breast
MDA-MB-435 melanoma = test system: MDA-MB-435 melanoma
SW-620 colon = test system: SW-620 colon
MCF7 breast = test system: MCF7 breast
HCT-116 colon = test system: HCT-116 colon
HCC-2998 colon = test system: HCC-2998 colon
KM12 colon = test system: KM12 colon

Measured: growth

O=C(/C=C/c1ccc(F)cc1)N1CCN(C(=O)/C=C/c2ccc(C(F)(F)F)cc2)CC1
inactive: T-47D breast 113% | BT-549 breast 115% | MDA-MB-435 melanoma 104% | SW-620 colon 106% | MCF7 breast 98.2% | HCT-116 colon 98% | HCC-2998 colon 102% | KM12 colon 108%

CN1C(=O)C(C(=O)/C=C/c2ccccc2C(=O)O)C(=O)N(C)C1=O
inactive: T-47D breast 89.2% | BT-549 breast 90.4% | MDA-MB-435 melanoma 101% | SW-620 colon 109% | MCF7 breast 112% | HCT-116 colon 97.3% | HCC-2998 colon 116% | KM12 colon 104%

CN(C)CCCn1c(=O)c2cc([N+](=O)[O-])ccc2c2cnc3[nH]ccc3c21
inactive: T-47D breast 86.5% | BT-549 breast 68.7% | MDA-MB-435 melanoma 67.7% | SW-620 colon 33.1% | HCT-116 colon 12.4% | HCC-2998 colon 60% | KM12 colon 47.9%
active: MCF7 breast -12%

CCC(=O)NC1=C(Cl)C(=O)C(NC(=O)CC)=C(Cl)C1=O
inactive: BT-549 breast 119% | MDA-MB-435 melanoma 136% | MCF7 breast 28.3% | HCC-2998 colon 103% | KM12 colon 109%
active: T-47D breast -54.4% | SW-620 colon -72.1% | HCT-116 colon -93.1%

COc1ccc(/C(C)=N/NC(=O)CSc2nc3ccccc3c(=O)n2CCc2ccc(S(N)(=O)=O)cc2)cc1
inactive: T-47D breast 22.3% | BT-549 breast 64.2% | MDA-MB-435 melanoma 16.7% | SW-620 colon 54.6% | MCF7 breast 59.1% | HCC-2998 colon 74.8% | KM12 colon 25.1%
active: HCT-116 colon -47%

CNC(=O)c1c(NC(=O)c2ccc(C(C)C)cc2)sc2c1CCC(=O)C2
active: T-47D breast -36.6% | BT-549 breast -11.2% | MDA-MB-435 melanoma 9.66% | SW-620 colon -35.5% | MCF7 breast 0.569% | HCT-116 colon -31.2% | HCC-2998 colon -55.3% | KM12 colon -17.9%

COc1cc(C2CC(c3ccc(Cl)cc3)=NN2C(C)=O)ccc1Oc1nc2c(c(=O)n(C)c(=O)n2C)n1C (centres undefined)
inactive: T-47D breast 76.8% | BT-549 breast 83.2% | MDA-MB-435 melanoma 64.1% | SW-620 colon 98.1% | MCF7 breast 70.2% | HCT-116 colon 85.5% | HCC-2998 colon 87.3% | KM12 colon 78.2%

COc1ccc(/C=C/c2nc3ccccc3c(=O)n2-c2ccc(C#Cc3ccc(C(C)(C)C)cc3)cc2C)c(OC)c1
inactive: T-47D breast 85.5% | BT-549 breast 99.4% | MDA-MB-435 melanoma 91.8% | SW-620 colon 86.7% | MCF7 breast 105% | HCT-116 colon 69% | HCC-2998 colon 97.2% | KM12 colon 88.1%

COc1ccc(C(=O)C(CN(C)C)c2ccc(OC)cc2)cc1 (centres undefined)
inactive: T-47D breast 56.7% | MDA-MB-435 melanoma 43.8% | SW-620 colon 11.9% | MCF7 breast 18.5% | HCT-116 colon 14.7% | HCC-2998 colon 117% | KM12 colon 78%
active: BT-549 breast 2.74%

Nc1cc(C(=O)O)cc(C(=O)O)c1
inactive: T-47D breast 97.1% | BT-549 breast 107% | MDA-MB-435 melanoma 108% | SW-620 colon 110% | MCF7 breast 99.8% | HCT-116 colon 101% | HCC-2998 colon 121% | KM12 colon 111%

CC(C)(C)OC[C@@H]1N=C(c2ccc(Br)cc2)Nc2nc3ccccn3c2C1=O
inactive: T-47D breast 61.9% | BT-549 breast 72.5% | SW-620 colon 40.3% | MCF7 breast 27.8% | HCT-116 colon 43.7% | HCC-2998 colon 90.9% | KM12 colon 49%
active: MDA-MB-435 melanoma -13.8%

COc1ccc(-c2cnc(-c3ccncc3-c3cccc(OC)c3)o2)cc1
active: MDA-MB-435 melanoma 4.88% | HCT-116 colon 4.92% | KM12 colon -28.6%
inactive: T-47D breast 37.2% | BT-549 breast 37.1% | SW-620 colon 22.5% | MCF7 breast 16.4% | HCC-2998 colon 17.3%

CCN(CC)Cc1cc(Nc2ccnc3ccc(OC)cc23)ccc1O
active: T-47D breast -43.9%
inactive: BT-549 breast 55.2% | MDA-MB-435 melanoma 47.6% | SW-620 colon 27.5% | MCF7 breast 22.9% | HCT-116 colon 16.2% | HCC-2998 colon 32.8% | KM12 colon 42.2%

CC(C)(C)OC(=O)N1CCCN(CCNc2nccc(-c3c(-c4cccc(O)c4)nc4sccn34)n2)S1(=O)=O
inactive: T-47D breast 86.6% | BT-549 breast 136% | MDA-MB-435 melanoma 54.1% | SW-620 colon 131% | MCF7 breast 97.8% | HCT-116 colon 81.7% | HCC-2998 colon 108% | KM12 colon 111%

Cc1ccc(C(=O)CC(=O)C(F)(F)C(F)(F)C(F)(F)F)s1
inactive: T-47D breast 108% | BT-549 breast 103% | MDA-MB-435 melanoma 99% | SW-620 colon 103% | MCF7 breast 105% | HCT-116 colon 110% | HCC-2998 colon 105% | KM12 colon 112%

O=c1oc2ccccc2cc1-c1cc(-c2ccc(-c3cc(-c4cc5ccccc5oc4=O)nc(-c4cc5ccccc5oc4=O)c3)cc2)cc(-c2cc3ccccc3oc2=O)n1
inactive: T-47D breast 91.1% | BT-549 breast 106% | MDA-MB-435 melanoma 114% | SW-620 colon 110% | MCF7 breast 68.6% | HCT-116 colon 97% | HCC-2998 colon 110% | KM12 colon 103%

COc1ccc(-c2cc(C(=O)Nc3ccc(C)cc3)nc3[nH]c(=O)sc23)cc1
inactive: T-47D breast 58.7% | BT-549 breast 75.9% | MDA-MB-435 melanoma 65.5% | SW-620 colon 77.2% | MCF7 breast 71.6% | HCT-116 colon 66.2% | HCC-2998 colon 76.7% | KM12 colon 67.4%

O=[N+]([O-])c1ccc(N=Nc2c(NNc3ccc([N+](=O)[O-])cn3)cc(S(=O)(=O)O)c3ccccc23)nc1
inactive: T-47D breast 90.9% | BT-549 breast 81.7% | MDA-MB-435 melanoma 90% | SW-620 colon 83.1% | MCF7 breast 85.9% | HCT-116 colon 69.6% | HCC-2998 colon 87.1% | KM12 colon 87.6%

NC(=O)N/N=C\c1ccc([N+](=O)[O-])o1
inactive: T-47D breast 101% | BT-549 breast 106% | MDA-MB-435 melanoma 102% | SW-620 colon 96.9% | MCF7 breast 94.6% | HCT-116 colon 109% | HCC-2998 colon 104% | KM12 colon 98.1%

CC(C)(C)[Si](C)(C)OC1[C@@H](O[Si](C)(C)C(C)(C)C)[C@@H](CNC(=O)NC(=O)NC(=O)CI)O[C@H]1n1cnc2c(NC(=O)Nc3ccccc3)ncnc21 (some centres undefined)
inactive: T-47D breast 87.5% | BT-549 breast 97.3% | MDA-MB-435 melanoma 93.2% | SW-620 colon 76.1% | MCF7 breast 70.8% | HCT-116 colon 38.5% | HCC-2998 colon 99.4% | KM12 colon 32.9%

O=C(CSc1nc2c(n1Nc1ccccc1)-c1ccccc1SC2)Nc1nccs1
inactive: T-47D breast 97.6% | BT-549 breast 127% | MDA-MB-435 melanoma 103% | SW-620 colon 97.5% | MCF7 breast 96.3% | HCT-116 colon 88.3% | HCC-2998 colon 99.7% | KM12 colon 102%

ClC1(Cl)C2CCCCCCC21 (centres undefined)
inactive: T-47D breast 108% | BT-549 breast 101% | MDA-MB-435 melanoma 104% | SW-620 colon 107% | MCF7 breast 98.5% | HCT-116 colon 110% | HCC-2998 colon 114% | KM12 colon 109%

CCCCCCCCCCCCCCCCCC(=O)OCCCCCCCCCCCCC
inactive: T-47D breast 98.4% | BT-549 breast 133% | MDA-MB-435 melanoma 109% | SW-620 colon 117% | MCF7 breast 114% | HCT-116 colon 111% | HCC-2998 colon 113% | KM12 colon 105%

c1cc(C2CCCCC2)ccc1-c1cnc2nonc2n1
inactive: T-47D breast 20.7% | SW-620 colon 22% | KM12 colon 14.2%
active: BT-549 breast 9.82% | MDA-MB-435 melanoma -28.4% | MCF7 breast 7.11% | HCT-116 colon 4.27% | HCC-2998 colon 8.72%

O=C(CCl)N1c2ccccc2Oc2ccc3ccccc3c21
active: T-47D breast -62.5% | BT-549 breast -67.3% | MDA-MB-435 melanoma -22.4% | SW-620 colon -81.2% | HCT-116 colon -98.8%
inactive: MCF7 breast 10.4% | HCC-2998 colon 103% | KM12 colon 17.3%

CCCCCCCCN=C(NCCCCCCCC)SCc1cccc2ccccc12
active: T-47D breast -97.5% | BT-549 breast -74.8% | MDA-MB-435 melanoma -95.6% | SW-620 colon -91.6% | MCF7 breast -88.9% | HCT-116 colon -83.3% | HCC-2998 colon -96.4% | KM12 colon -94.1%

COC(=O)CSc1ccc(Cl)cc1
inactive: T-47D breast 98.7% | BT-549 breast 105% | MDA-MB-435 melanoma 107% | SW-620 colon 106% | MCF7 breast 97.2% | HCT-116 colon 95.5% | HCC-2998 colon 97.4% | KM12 colon 111%

O=C(Nc1cccc(N=Cc2c(O)ccc3ccccc23)c1)c1ccccc1
inactive: T-47D breast 85.2% | BT-549 breast 85.3% | MDA-MB-435 melanoma 101% | SW-620 colon 98.6% | MCF7 breast 86.3% | HCT-116 colon 93.9% | HCC-2998 colon 102% | KM12 colon 95.6%
